# Results from PubChem BioAssay AID1276 (Columbia University Molecular Screening Center, 2008).
# The whole screen tested about 190,000 compounds, of which about 2,000 (1.1%) were called active. For the sample, actives were picked, then their nearest neighbours and some compounds at random. Values without a mark were called inactive.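 The calls were made as follows: active = activation above a set limit, based on mean plus 3 SD of controls (cut at about 140% in these data); inconclusive = one replicate above the limit, the other below; inactive = the rest.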
# Experiment: APP 5'UTR reporter signal increase – luciferase, SH-SY5Y cells, primary screen (AID 1276)
# Conditions: SH-SY5Y APP 5'UTR luciferase reporter, luminescence; at 2 µM; stronger effect = higher value; zero percent = DMSO vehicle wells
row,Structure (SMILES),activation
1,Oc1ccc(-c2csc(Nc3cccnc3)n2)cc1,17.7%
2,NC(=O)Cc1ccc2sc(-c3ccccc3)nc2c1,140% (active)
3,C=CCN(C(=O)Nc1ccc2oc(C)nc2c1)c1ccccc1,11.6%
4,Cc1cccc(OCCC(=O)Nc2cc(S(=O)(=O)N3CCCCC3)ccc2N2CCOCC2)c1,11.1%
5,CCN(CC)CCOC(=O)c1ccc(NC(=O)CNC(=O)c2ccccc2)cc1,18.8%
6,Cn1nnnc1SCC(=O)NNC(=O)c1ccc(Br)cc1,-3.54%
7,N#Cc1c(-c2ccc(Cl)cc2)c2c([nH]c1=S)CCCC2,15.9%
8,COc1ccc(-c2csc(NC(=O)CCCc3cccs3)n2)cc1,-2.07%
9,CSCCC(Nc1nc2ccccc2s1)C(=O)O (stereo unspecified),-7.07%
10,CC1COc2ccccc2N1S(=O)(=O)c1ccccc1 (stereo unspecified),-2.45%
11,O=c1cc(N2CCCCC2)c(-c2ccccc2)nn1Cc1cccc(F)c1,-6.8%
12,CC(C)(C)NC(=O)CN(C(=O)c1ccc(Cl)nc1)c1cccc2ccccc12,-19.3%
13,CC(=O)Nc1ccc(-c2csc(NC(=O)Nc3ccccc3)n2)cc1,-14.7%
14,Cc1cc(C)nc(N2CCC(C(=O)Nc3ccc4c(c3)OCCO4)CC2)n1,2.98%
15,NC(=O)C1CCN(Cc2nc3c(Br)cc(Br)cc3c(=O)[nH]2)CC1,4.38%
16,COc1ccc(C(=O)/C=C/Nc2ccccn2)cc1,134%
17,Cc1ccc(-c2cc(N)on2)cc1,-4.88%
18,O=C(Nc1ccc(Oc2ccccc2)cc1)c1ccco1,163% (active)
19,COc1ccccc1N1CC(O)=C(c2nc3ccccc3s2)C1=N,1.68%
20,COCCSc1nnc(NC(=O)c2cc(OC)c(OC)cc2[N+](=O)[O-])s1,5.07%
21,c1ccc2[nH]c(-c3nc4ccccc4[nH]3)nc2c1,181% (active)
22,O=C(Nc1ccc(Cl)cn1)c1ccc2c(c1)OCCO2,199% (active)

row,Structure (SMILES),activation
1,O=C(c1cccc(S(=O)(=O)N2CCCC2)c1)N(Cc1ccco1)C1CCS(=O)(=O)C1 (stereo unspecified),11.1%
2,COc1ccc(-n2nnnc2-c2nc3ccccc3s2)cc1,237% (active)
3,COC(=O)c1c(NC(C)=O)sc(C(=O)Nc2ccccc2OC)c1C,2.59%
4,Cc1cc(C)c2nc(NC(=O)C3CCCO3)sc2c1 (stereo unspecified),159% (active)
5,COc1ccc(C(=O)Nc2nncs2)c(OC)c1,31.6%
6,Cc1ccc2cc3cc(C(=O)N4CCCCCC4)oc3nc2c1,167% (active)
7,COc1ccc(NC(=S)N2N=CCC2c2ccccc2)cc1 (stereo unspecified),180% (active)
8,c1cnc(Nc2nc(-c3ccc4ccccc4c3)cs2)nc1,29.6%
9,CC(C)CC(=O)N/C(N)=N/c1nc2ccccc2s1,203% (active)
10,COc1cccc2sc(NNC(=O)c3nc4ccccc4s3)nc12,7.9%
11,O=C(Nc1ccc2sc3ccccc3c(=O)c2c1)c1ccccc1Cl,221% (active)
12,O=C(Nc1ccc2nc3n(c(=O)c2c1)CCCCC3)c1ccccc1Cl,22%
13,CCc1nnc(NC(=O)CCC(=O)O)s1,11.8%
14,O=C(c1cc(-c2ccccc2O)on1)N1CCCC1,102%
15,Cc1cc(NC(=O)CSc2nc3c(cc2C#N)CCCCC3)no1,191% (active)
16,CCN(CC)CCNC(=O)c1sc2ncn(CC(=O)Nc3ccc(C)c(Cl)c3)c(=O)c2c1C,11.4%
17,O=C(Nc1ccc2oc(-c3ccccc3F)nc2c1)c1ccco1,146% (active)
18,CN(C)CCn1c(=S)[nH]c2ccc(Cl)cc2c1=O,-6.45%
19,COc1ccc(C)cc1NC(=O)CSc1nc(SC)ns1,-17.1%
20,CC(=O)c1ccc(S(=O)(=O)Nc2ccc(C(=O)NCC(c3ccccc3)N(C)C)cc2)cc1 (stereo unspecified),-1.54%
21,O=C(NCCc1ccccn1)c1cc(-c2ccc(Cl)cc2)nc2ccccc12,-9.75%
22,CCS(=O)(=O)c1ccc2oc(SCC(=O)N3c4ccccc4CC3C)nc2c1 (stereo unspecified),12.2%

row,Structure (SMILES),activation
1,O=C(CSc1nnc(SCc2ccc(Cl)cc2)s1)N/N=C/c1ccccc1Cl,-2.73%
2,COc1cccc(N(Cc2nnc3n2CCCCC3)C(=O)Nc2ccccc2F)c1,3.63%
3,CC(O)C(NS(=O)(=O)c1ccc(Cl)cc1)C(=O)OCc1cc([N+](=O)[O-])cc2c1OCOC2 (stereo unspecified),22.7%
4,O=C(NC1CC1)C1CCCN(C(=O)NC2CCCCC2)C1 (stereo unspecified),18.2%
5,COc1ccc(OC)c(Nc2nc(-c3ccc(O)c(O)c3)cs2)c1,-40.2%
6,NS(=O)(=O)c1ccc(NC(=O)COC(=O)C2(c3ccc(F)cc3)CCCC2)cc1,5.99%
7,COCCNc1nc(N)c([N+](=O)[O-])c(NCCO)n1,-12.7%
8,COc1ccc(C(=S)Nc2ccccc2)cc1,68.3%
9,CC(=O)n1cc([C@H]2C=C(C(=O)N3CCOCC3)O[C@@H](OCc3ccc(CO)cc3)C2)c2ccccc21,3.91%
10,Cc1ccc(OCC(=O)Nc2ccc(S(=O)(=O)Nc3ccccn3)cc2)cc1,0.31%
11,O=[N+]([O-])c1cccc(Nc2c3ccccc3nc3ccccc23)c1,-0.09%
12,CCOC(=O)c1ccccc1NC(=O)CSc1nc2ccccc2c(=O)[nH]1,-2.72%
13,O=C(Nc1ccc(N2CCOCC2)cc1)c1ccc(-c2ccccc2[N+](=O)[O-])o1,17.6%
14,COc1ccc(-c2csc(-c3cccs3)n2)cc1OC,172% (active)
15,O=C(Nc1ccc(Cl)cn1)Nc1cccs1,25.6%
16,C(=N\Nc1ccc2ccccc2n1)/c1ccc2c(c1)OCO2,227% (active)
17,Cc1ccc(NC(=O)COC(=O)CCc2nc3ccccc3n2-c2ccccc2)c(C)c1,11.8%
18,Nc1ccc(-c2nnc(-c3ccc(-c4ccccc4)cc3)o2)cc1,79.7%
19,Cc1cccc(-n2ncc3c(N4CCc5ccccc54)ncnc32)c1,25.5%
20,COc1cccc(C(=O)Nc2ccc(NC(=O)c3ccco3)cn2)c1,25.8%
21,O=C(COC(=O)c1ccccc1F)Nc1cc(S(=O)(=O)N2CCOCC2)ccc1N1CCCC1,6.91%
22,CCOc1ccc(Nc2nc(Cl)nc(N3CCN(c4ccc(OC)cc4)CC3)n2)cc1,-9.55%
